Pf Dd2 growth: qHTS Primary assay for Inhibitors of Plasmodium falciparum Dd2 growth in vitro. P. falciparum Dd2 growth, SYBR Green, 72 h. Potency, µM (top dose mostly 28.9 µM), actives largely listed as inhibitors. 120,000 tested, 4.3% active. AID 1347417, 2020; active = well fitted inhibition curve with a large enough effect; also: nearly all actives have a fitted effect of over 65% in size
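Infected erythrocytes (Dd2, 0.3% parasitemia, 2.5% hematocrit final) are added to compound in RPMI-1640/Albumax II medium, grown 72 h at 37C in low oxygen, then lysed with saponin/Triton-X containing SYBR Green and read by fluorescence.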
Numbers stand for hits; – = inactive; [ ] = dose if it differs, or a comment. Only a selection was taken, and hits are over-represented in it overall.

SMILES	Pf Dd2 growth
Cc1ccc(CN2C[C@]34C=C[C@H](O3)C(C(=O)N(C)Cc3ccsc3)C4C2=O)cc1C (stereo not given in full)	–
Cn1nc(-c2nncn2CC2CC2)c2c1CCNC2	–
O=C1CCCN1C1CCN([S+](=O)([O-])c2cccs2)CC1	–
CNC(=O)[C@H]1C[C@H](Oc2cccnc2)CN1C(=O)NCc1ccc(C)cc1	–
COc1ccccc1OC1(C(=O)O)CCN(C(=O)CCC2CC2)CC1	–
CC(=O)Nc1ccc(CNC[C@H]2COCc3nc4cc(C)ccc4n32)cc1	–
CCc1cc(=O)n(CC(=O)Nc2cc(OC)c(OC)c(OC)c2)c(-c2ccccc2)n1	11.2µM
Cc1ccc(CN2CCSc3ccc(C(=O)Nc4ccc(Cl)cc4)cc32)cc1	7.9µM
N[C@H]1CCN2C(=O)c3cc(-c4ccc5c(c4)OCO5)ccc3NC(=O)[C@H]12	–
Cc1ccc(NC(=O)C2CCN(S(=O)(=O)c3cccc4nonc34)CC2)cc1C	–
COc1ccc(CCNC(=O)c2ccc3c(c2)N(Cc2ccccc2Cl)C(=O)c2ccccc2S3)cc1OC	11µM
Cc1ccc(-c2ncc(NC(=O)c3ccccc3C(F)(F)F)cn2)cc1	–
O=C(c1cccs1)c1cn(CCOc2ccc(F)cc2)c2ccccc12	–
COc1ncccc1-c1cc(C(=O)NCc2c(C)cc(C)[nH]c2=O)c2c(c1)N(C(C)C)CCO2	–
COC1CCOC2(CCN(C(=O)c3ccc4ccccc4n3)CC2)C1 (stereo not given)	–
Cc1nn(C)c2ncnc(NCc3nn[nH]n3)c12	–
CCC(C)NC(=O)c1sc2nc(C)c(C(=O)Nc3ccc(Cl)cc3)c(-c3ccc(Br)cc3)c2c1N (stereo not given)	–
O=C(c1cc(-c2cccc(C(F)(F)F)c2)c2nncn2n1)N1CCN(c2ncccn2)CC1	–
CNC(=O)[C@@H]1C[C@@H](n2cc(CNC(=O)c3cccc(OC)c3)nn2)CN1	–
CCc1cc(=O)n(CC(=O)Nc2ccc3c(c2)OCO3)c(-c2cccc(F)c2)n1	–
CC(NC(=O)C1CCCO1)C(=O)N1CCN(c2ccccn2)CC1 (stereo not given)	–
O=C(N[C@@H]1CN(C(=O)Nc2ccc(F)cc2)CCC[C@H]1O)c1ccc(O)cc1	–
Cn1cc(C(=O)N2CCC(N(Cc3ccccc3)C3CCOCC3)CC2)cn1	–
Cc1onc(-c2cnn(C)c2NCc2ccc(C#N)cc2)c1C(=O)NC1CCCCC1	–
CCc1cccc(C)c1NC(=O)Nc1csc2c1CCCC2	–[5.79 µM]
SMILES	Pf Dd2 growth
CCC(=O)N1c2ccccc2CC1C(=O)NCCN1CCN(c2cccc(Cl)c2)CC1 (stereo not given)	–
CC1CCN(S(=O)(=O)c2ccc3c(c2)oc(=O)n3CC(=O)O)CC1	–
Cn1ncc(N2CCC(C(=O)N3CCc4ccccc4C3)C2)cc1=O (stereo not given)	–
CC(=O)NCC(c1ccc2c(c1)OCO2)N1CCN(c2ccccc2)CC1 (stereo not given)	–
O=C(c1cccnc1)N1CCN2C(=O)N(C3CCCCC3)C[C@H]2C1	–
CC1(CNC(=O)c2ccsc2)CCOCC1	–
Cc1ccc(NC(=O)c2cc(S(=O)(=O)N3CCCC3)c[nH]2)c(C)c1	–
CC(=O)N1CCc2sc(C(=O)NCc3cccc(Cl)c3)cc2C1	–
CC(=O)Nc1ccc(C)cc1S(=O)(=O)NCCn1c(C)cnc1C1CCC1	–
COCC1CN(C(C)=O)CC12CCN(Cc1cccc(C(F)(F)F)c1)CC2 (stereo not given)	–
Cc1cnc(C2CCC2)n1CCNC(=O)c1cc(C2CC2)[nH]n1	–
COc1ccc(NC(=O)CSc2nc(-c3ccccc3)cc(-c3cc(OC)c(OC)c(OC)c3)c2C#N)c(OC)c1	6.3µM
COc1ccc(/C=C/C(=O)Nc2nc3n(n2)C(c2ccc(F)cc2)C=C(c2ccccc2)N3)cc1 (stereo not given)	8.9µM
CCN1C(=O)c2ccccc2S(=O)c2ccc(C(=O)N3CCN(c4ccccc4OC)CC3)cc21 (stereo not given)	5µM
CCc1ccc(CNC(=O)c2nn(-c3ccc(OC)c(Cl)c3)c(=O)c3c2c2ccccc2n3C)cc1	–[5.79 µM]
O=[S+]1([O-])NCC2(CCN(Cc3c(F)cccc3F)C2)Oc2ccncc21 (stereo not given)	–
O=C(c1ccccc1OCC1CCCN(Cc2ccc(F)cc2Cl)C1)N1CCOCC1 (stereo not given)	–
Cc1noc(-c2ccccc2OC2CCN(S(C)(=O)=O)C2)n1 (stereo not given)	–
Cc1ccc(C(c2cccnc2)n2cc(-c3cncnc3)nn2)cc1C (stereo not given)	–
CC1(Cc2ccc3c(c2)OCO3)CCCN(CC(=O)NCc2ccco2)C1 (stereo not given)	–
COc1ccc(C(=O)N2CCC3(CC2)COc2ccccc2C(=O)N3)cc1	2.2µM
CCOC(=O)c1c(C)[nH]c(C)c1S(=O)(=O)NCC(=O)Nc1cc(Cl)ccc1OC	–
COc1cccc(S(=O)(=O)N2CCCCC2c2n[nH]c(C)n2)c1 (stereo not given)	–
Clc1ccccc1C1Cn2cnc(-c3nc(-c4ccccn4)no3)c2CO1 (stereo not given)	6.31µM
COCC(=O)N[C@H]1C[C@@H](Cc2cc(CN(C)Cc3ccccc3)on2)C1(C)C	8.91µM
SMILES	Pf Dd2 growth
COc1cccc(C(=O)N2CCC3(CC2)N=C(c2cccc(Br)c2)NO3)c1	–
CN1CCN(c2cc(-c3cncc(N)c3)nc(N)n2)CC1	–
Cc1cccc(OCCCn2c(CCNC(=O)C3CCCCC3)nc3ccccc32)c1	14.1µM
COc1cccc(C(=O)NCCn2ccn3nc(-c4ccc(C)cc4C)cc3c2=O)c1OC	–
COCCNc1ccc(-c2nc(-c3ccco3)no2)cc1[N+](=O)[O-]	–
Cc1ccc(C(=O)NC2CCN(c3ccc(F)cc3)C2=O)s1 (stereo not given)	–
CCOC(=O)c1ccc(N2C(=O)c3n[nH]c(-c4cccs4)c3C2c2ccc(C(C)(C)C)cc2)cc1 (stereo not given)	7.1µM
Cc1nn2c(c1-c1ccccc1[S+](C)(=O)[O-])N(Cc1ccccc1F)CCC2	–
COc1cccc(-c2cc(-c3cccs3)nc3c(C)noc23)c1	–
Cn1cnnc1CC1CCCN(C(=O)c2ccco2)C1 (stereo not given)	–
COC(=O)c1ccc(C2Nc3c(C)cccc3-c3cc(C)nn32)cc1 (stereo not given)	0.45µM
Cc1ccc(NC(=O)N[C@@H]2C=C(C(=O)N[C@@H](Cc3ccc(O)cc3)C(N)=O)C[C@@H](O)[C@@H]2O)cc1	–
Cn1c(=O)c2c(-c3ccc(Cl)cc3)n(Cc3ccc(Cl)cc3)cc2n(C)c1=O	11.2µM
COc1ccc(-c2nc3c(C)cccc3cc2CN(C)Cc2ncc[nH]2)cc1OC	–
O=C(Nc1ccccc1)Nc1ccc([C@@H](O)[C@H]2COCC(=O)N2Cc2ccc(F)cc2)cc1	–
Cc1ccc(CCNC(=O)c2ccc3c(c2)N(Cc2cccc(F)c2)C(=O)c2ccccc2S3)cc1	–
CCCCN(C)CC(O)Cn1cc(/C=C/C(=O)c2ccc(OCC)cc2)c2ccccc21 (stereo not given)	3.5µM
Cc1cccc2nc(-c3ccc(N(C)C)cc3)c(Nc3ccc4c(c3)OCO4)n12	7.9µM
CCNC(=O)N1CCOc2ccc(CCC(=O)NCCOc3ccccc3OC)cc2C1	–
Cc1ccccc1NS(=O)(=O)c1ccc2[nH]cc(C(=O)NCCc3ccccc3)c(=O)c2c1	11.2µM
COc1cccc(CNC(=O)[C@@H]2C[C@@H](O)CN2C2CCN(C(=O)CCc3ccccc3)CC2)c1	–
O=C(N[C@@H]1CN(Cc2c(F)cccc2Cl)C[C@H]1CO)C1CC1	–
COc1ccc(NC(=O)C2=NO[C@@H]3CN(c4ccccc4)C[C@H]23)cn1	–
COc1ccccc1-c1cc(-c2ccccc2)nc2c(C)noc12	–
COc1ccc(F)c(CN2CCC(CCC(=O)N3CCN(c4ccccc4)CC3)CC2)c1	–

From PubChem BioAssay
